According to PubChem BioAssay (EPA / NIEHS):
Inconclusive results are not listed. The source made the active and inactive calls. Rule for the calls, unless noted: active = hit-call score of the fitted dose curve at least 0.9, where 1 is the maximum; inactive = score below 0.9.

Tests used:
[1] = CEETOX_H295R_OHPROG_noMTC: CeeTox H295R High-throughput Steroidogenesis Assay for OH-Progesterone (OHPROG), maximum tolerated concentration (MTC) filtered results only (AID 2283914); settings: actives raise or lower the signal
Outline: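 Medium hormone measured by reverse-phase C18 HPLC with positive electrospray MS/MS after MTBE liquid-liquid extraction. Cells had 48 h forskolin (10 uM) prestimulation, then 48 h chemical dosing. Gain or loss of signal fitted relative to DMSO baseline.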

[2] = CEETOX_H295R_CORTISOL_noMTC: CeeTox H295R High-throughput Steroidogenesis Assay for Cortisol, maximum tolerated concentration (MTC) filtered results only (AID 2283916); settings: actives raise or lower the signal
Outline: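 H295R human adrenal cells prestimulated 48 h with 10 uM forskolin, then exposed 48 h to chemical in 0.1% DMSO; cortisol in medium quantified by HPLC-MS/MS; bidirectional fit vs DMSO baseline, concentrations not MTT-filtered for MTC.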

[3] = CEETOX_H295R_CORTIC_noMTC: CeeTox H295R High-throughput Steroidogenesis Assay for Corticosterone (CORTIC), maximum tolerated concentration (MTC) filtered results only (AID 2283917); settings: actives raise or lower the signal
Outline: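 Corticosterone secreted into the medium was measured by reverse-phase C18 HPLC with tandem MS after MTBE extraction. Cells (H295R) had 48 h forskolin (10 uM) stimulation before 48 h chemical exposure; gain or loss of signal was fitted relative to DMSO.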

[4] = CEETOX_H295R_DOC_noMTC: CeeTox H295R High-throughput Steroidogenesis Assay for DOC, maximum tolerated concentration (MTC) filtered results only (AID 2283918); settings: actives raise or lower the signal
Outline: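 H295R cells prestimulated 48 h with 10 uM forskolin, then exposed 48 h to chemical in 0.1% DMSO. 11-Deoxycorticosterone in medium measured by MTBE extraction and HPLC-MS/MS; bidirectional fit vs DMSO, no MTC filter.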

[5] = CEETOX_H295R_PROG_noMTC: CeeTox H295R High-throughput Steroidogenesis Assay for Progesterone (PROG), maximum tolerated concentration (MTC) filtered results only (AID 2283920); settings: actives raise or lower the signal
Procedure: CEETOX_H295R is a cell-based, multiplexed-readout assay that uses H295R, a human adrenal gland cell line, with measurements taken at 48 hours after chemical dosing in a 96-well plate.CEETOX_H295R_PROG_noMTC is one of 12 assay component(s) measured or calculated from the CEETOX_H295R assay (11 hormones and 1 viability assay). It is designed to make measurements of hormone induction, a form of inducible reporter, as detected with absorbance signals by HPLC-MS-MS technology. The concentrations for these components have not been pre-filtered for the maximum tolerated concentration (MTC) based on the MTT assay (_noMTC).Data from the assay component CEETOX_H295R_PROG_noMTC was analyzed into 1 assay endpoint. This assay endpoint, CEETOX_H295R_PROG_noMTC, was analyzed with bidirectional fitting relative to DMSO as the negative control and baseline of activity. Using a type of inducible reporter, gain or loss-of-signal activity using HPLC-MS-MS was used to understand synthesis of Progesterone in H295R cell line at 48hr of chemical exposure, without filtering concentrations for maximum tolerated concentration (MTC). To generalize the intended target to other relatable targets, this assay endpoint is annotated to the steroid hormone intended target family, where the subfamily is progestagens.
Cell culture and media preparation procedures were conducted in accordance with OECD Test No. 456 guidelines, with minor modifications. H295R cells (ATCC CRL-2128) were expanded for 5 passages and frozen in batches in liquid nitrogen. Prior to the steroidogenesis assay, H295R cells were thawed and passed at least 4 times. The maximum passage was 10. Cells were maintained in a 1:1 mixture of DMEM/F12 supplemented with 5ml/L ITS+ Premix (BD Bioscience) and 12.5 ml/L Nu-Serum (BD Bioscience). After seeding cells into 96-well plates at 50-60% confluency, cells were allowed to adhere overnight. Prior to chemical testing, culture medium was replaced with 175 uL medium containing 10 uM forskolin to stimulate steroidogenesis for 48 hours. Following prestimulation, forskolin medium was replaced with medium containing test chemical solubilized in DMSO (ensuring a final concentration of 0.1% DMSO). Test chemicals were incubated for 48 hours, then the medium was removed and split into 2 vials containing approximately 75uL each, and stored at -80 C prior to hormone analysis. For steroid quantification, media samples were shipped to OpAns, LLC (Durham, NC) on dry ice, and samples were thawed to room temperature prior to liquid-liquid extraction. Steroid hormones were extracted from media samples using methyl tertbutyl ether (MTBE). An extra derivatization with dansyl chloride was included for estrogen (estrone and estradiol) detection only. Steroid hormones were separated by HPLC, eluted using a reverse phase C18 gradient with electrospray positive ionization, followed by quantification by tandem mass spectrometry (MS/MS). Data were acquired on a MassHunter Workstation Acquisition version B03.01 (Agilent Technologies, Inc.) and processed using MassHunter Quantitative Analysis for QQQ. Accuracy was determined for each hormone analyte from 3 standards to determine upper and lower limits of quantification (ULOQ and LLOQ, respectively) using a 7-point standard curve. Precision and accuracy of the extraction and quantification methods were calculated as the percent relative standard deviation (%RSD) of the spiked standards and percent spiked standard recovered, respectively. The goal was to achieve 100% accuracy (i.e., recover all spiked-in standard at quantification with minimal loss during run time) and good precision (i.e., have %RSD <15% to ensure reproducibility). Test medium was removed following chemical exposure, and cell viability was evaluated in the same wells by MTT. MTT procedures were as follows: after removal of test medium, 500 uL of 0.5 mg/ml of 3-[4,5-dimethylthiazol-2-y]2,5-diphenyltetrazoliumbromide solution was added to the cells. […]

[6] = CEETOX_H295R_ANDR_noMTC: CeeTox H295R High-throughput Steroidogenesis Assay for Androstenedione (ANDR), maximum tolerated concentration (MTC) filtered results only (AID 2283915); settings: actives raise or lower the signal
Outline: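 Androstenedione secreted into medium was measured by LC-MS/MS after MTBE extraction. Human adrenal H295R cells received 10 uM forskolin for 48 h before 48 h chemical exposure (0.1% DMSO). Gain or loss fitted against DMSO, including concentrations above the MTT-derived MTC.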

[7] = CEETOX_H295R_TESTO_noMTC: CeeTox H295R High-throughput Steroidogenesis Assay for Testosterone (TESTO), maximum tolerated concentration (MTC) filtered results only (AID 2283924); settings: actives raise or lower the signal
Outline: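 Medium testosterone, measured by HPLC-MS/MS after liquid-liquid extraction, was fitted in both directions relative to DMSO without MTC filtering. Adrenal H295R cells received 48 h chemical exposure (0.1% DMSO final) after 48 h forskolin (10 uM) prestimulation; viability by MTT.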

[8] = CEETOX_H295R_ESTRADIOL_noMTC: CeeTox H295R High-throughput Steroidogenesis Assay for Estradiol, maximum tolerated concentration (MTC) filtered results only (AID 2283919); settings: actives raise or lower the signal
Outline: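 Readout: dansyl-derivatized estradiol quantified by LC-MS/MS in medium from H295R cells dosed 48 h (0.1% DMSO) following 48 h forskolin (10 uM) prestimulation. Gain or loss of signal fitted against DMSO; no MTC filtering applied.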

[9] = CEETOX_H295R_ESTRONE_noMTC: CeeTox H295R High-throughput Steroidogenesis Assay for Estrone, maximum tolerated concentration (MTC) filtered results only (AID 2283921); settings: actives raise or lower the signal
Outline: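 Estrone in spent medium, quantified by tandem MS following dansyl chloride derivatization, after 48 h chemical exposure (0.1% DMSO) of forskolin-prestimulated (10 uM, 48 h) H295R cells; concentrations not MTC-filtered, bidirectional fit against DMSO.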

PGR (gene 5241) = PGR (gene 5241) (UniProt P06401); test: TOX21_PR_BLA_Followup_Agonist_ratio: Tox21 HEK293 Progesterone Receptor (PR) Agonism Beta-lactamase Follow-Up Assay, Ratio (AID 2283933; active = hit-call score of the fitted dose curve at least 0.9, where 1 is the maximum)
Outline: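 Beta-lactamase reporter readout: ratio of cleaved (ch2) to uncleaved (ch1) substrate after 2 h room-temperature loading, following 16 h compound exposure at 37C. Cells were PR-UAS-bla HEK293T in 2% charcoal-stripped FBS medium. Viability was multiplexed by CellTiter-Glo.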

Measured: AC50

Sequence of PGR (gene 5241) (P06401 whole entry, looked up): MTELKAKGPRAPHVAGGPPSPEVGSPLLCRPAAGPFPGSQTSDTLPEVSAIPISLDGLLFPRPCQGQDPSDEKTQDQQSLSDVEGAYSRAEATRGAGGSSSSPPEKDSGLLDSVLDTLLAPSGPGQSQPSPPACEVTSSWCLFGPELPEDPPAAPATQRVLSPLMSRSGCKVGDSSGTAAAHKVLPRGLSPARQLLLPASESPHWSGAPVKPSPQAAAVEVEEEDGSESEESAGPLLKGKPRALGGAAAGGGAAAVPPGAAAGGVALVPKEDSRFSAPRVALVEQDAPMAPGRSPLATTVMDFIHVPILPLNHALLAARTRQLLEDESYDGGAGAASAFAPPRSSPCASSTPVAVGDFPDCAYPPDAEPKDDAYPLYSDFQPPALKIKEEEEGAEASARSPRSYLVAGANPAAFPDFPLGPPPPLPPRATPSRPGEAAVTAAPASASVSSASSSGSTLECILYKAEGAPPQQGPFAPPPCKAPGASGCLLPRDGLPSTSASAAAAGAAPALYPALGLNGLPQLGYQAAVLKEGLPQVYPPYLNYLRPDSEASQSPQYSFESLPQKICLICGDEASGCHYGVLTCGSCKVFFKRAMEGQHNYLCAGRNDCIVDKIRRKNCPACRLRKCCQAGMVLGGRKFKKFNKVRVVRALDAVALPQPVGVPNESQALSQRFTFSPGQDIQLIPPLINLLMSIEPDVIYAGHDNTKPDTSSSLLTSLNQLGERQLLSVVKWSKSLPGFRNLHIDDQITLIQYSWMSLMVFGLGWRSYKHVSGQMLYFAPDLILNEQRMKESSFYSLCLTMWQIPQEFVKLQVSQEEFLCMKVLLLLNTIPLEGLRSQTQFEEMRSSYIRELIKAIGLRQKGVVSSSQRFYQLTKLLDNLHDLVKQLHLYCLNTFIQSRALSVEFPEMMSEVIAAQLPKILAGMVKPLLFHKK

O=C(OC1CCCCC1)c1ccccc1C(=O)OC1CCCCC1
inactive: [2] | [3] | [5]
active: [1] 0.549 µM | [4] 13.5 µM

CCC1(c2ccc(N)cc2)CCC(=O)NC1=O (stereo unspecified)
not listed: [8] | [9] | PGR (gene 5241)
inactive: all other assays above

Cn1sc(Cl)cc1=O
not listed: [6] | [7] | PGR (gene 5241)
inactive: all other assays above

ClC(Cl)=C(Cl)C(Cl)=C(Cl)Cl
inactive: [1] | [2] | [3] | [4] | [5]

c1cc[c]([Hg][c]2ccccc2)cc1
inactive: [8] | [9]
active: [1] 32 µM | [6] 50 µM | [2] 36.9 µM | [3] 76.1 µM | [4] 2.26 µM | [5] 21.9 µM | [7] 67.9 µM

O=C1C2(Cl)C3(Cl)C4(Cl)C(Cl)(Cl)C5(Cl)C3(Cl)C1(Cl)C5(Cl)C24Cl (stereo unspecified)
inactive: PGR (gene 5241)

CC12CC1(C)C(=O)N(c1cc(Cl)cc(Cl)c1)C2=O (stereo unspecified)
inactive: PGR (gene 5241)

C[C@H]1CCCC(=O)CCC/C=C/c2cc(O)cc(O)c2C(=O)O1
active: [1] 2.3 µM | [6] 77.4 µM | [5] 3.94 µM | [9] 36.3 µM | [7] 82.8 µM
inactive: [8]
